The supplement of paper PMC9694430

Columns and labels:
Experiment in all cases: thermal shift delta Tm vs DMSO control; higher = stronger stabilization (binding)
Conditions in all cases: 12.5 µM; protein concentration 2 µM
LOC_OS01G57100-cb003 = test system: LOC_OS01G57100-cb003
Procedure, shortened: (§1)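 Heating from 25°C to 95°C at 0.05°C/s, fluorescence was recorded for 19.5 μl wells of 2 μM E. coli-expressed, purified rice kinase domain in 100 mM potassium phosphate pH 7.5, 150 mM NaCl, 10% glycerol and 5 × SYPRO Orange with compound in DMSO. Boltzmann fits gave melting temperatures for this differential scanning fluorimetry assay. The shift reported is the mean of three replicates against the DMSO-only protein.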

LOC_OS01G60330-cb001 = test system: LOC_OS01G60330-cb001
Procedure, shortened: as §1

LOC_OS01G60700-cb002 = test system: LOC_OS01G60700-cb002
Procedure, shortened: as §1

LOC_OS01G63280-cb003 = test system: LOC_OS01G63280-cb003
Procedure, shortened: as §1

LOC_OS01G67340-cb003 = test system: LOC_OS01G67340-cb003
Procedure, shortened: as §1

LOC_OS01G70970-cb002 = test system: LOC_OS01G70970-cb002
Procedure, shortened: as §1

LOC_OS02G07810-cb001 = test system: LOC_OS02G07810-cb001
Procedure, shortened: as §1

LOC_OS02G08530-cb003 = test system: LOC_OS02G08530-cb003
Procedure, shortened: as §1

LOC_OS02G14120-cb001 = test system: LOC_OS02G14120-cb001
Procedure, shortened: as §1

LOC_OS02G17970-cb001 = test system: LOC_OS02G17970-cb001
Procedure, shortened: as §1

LOC_OS02G45750-cb003 = test system: LOC_OS02G45750-cb003
Procedure, shortened: as §1

LOC_OS02G54510-cb004 = test system: LOC_OS02G54510-cb004
Procedure, shortened: as §1

LOC_OS03G04050-cb001 = test system: LOC_OS03G04050-cb001
Procedure, shortened: as §1

LOC_OS03G12390-cb001 = test system: LOC_OS03G12390-cb001
Procedure, shortened: as §1

LOC_OS03G27990-cb004 = test system: LOC_OS03G27990-cb004
Procedure, shortened: as §1

LOC_OS03G50450-cb001 = test system: LOC_OS03G50450-cb001
Procedure, shortened: as §1

LOC_OS03G50810-cb003 = test system: LOC_OS03G50810-cb003
Procedure, shortened: as §1

LOC_OS04G35114-cb001 = test system: LOC_OS04G35114-cb001
Procedure, shortened: as §1

LOC_OS04G38480-cb003 = test system: T1, LOC_OS04G38480-cb003
T1 sequence (whole entry): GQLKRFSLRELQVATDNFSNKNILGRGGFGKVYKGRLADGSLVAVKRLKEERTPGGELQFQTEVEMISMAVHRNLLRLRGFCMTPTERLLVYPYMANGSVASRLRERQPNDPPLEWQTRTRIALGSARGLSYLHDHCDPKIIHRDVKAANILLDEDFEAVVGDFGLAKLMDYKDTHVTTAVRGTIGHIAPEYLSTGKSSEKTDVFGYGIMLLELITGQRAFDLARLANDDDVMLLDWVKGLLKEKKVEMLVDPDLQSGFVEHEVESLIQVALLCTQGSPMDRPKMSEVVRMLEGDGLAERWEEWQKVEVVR
Procedure, shortened: as §1

LOC_OS04G41100-cb001 = test system: T2, LOC_OS04G41100-cb001
T2 sequence (whole entry): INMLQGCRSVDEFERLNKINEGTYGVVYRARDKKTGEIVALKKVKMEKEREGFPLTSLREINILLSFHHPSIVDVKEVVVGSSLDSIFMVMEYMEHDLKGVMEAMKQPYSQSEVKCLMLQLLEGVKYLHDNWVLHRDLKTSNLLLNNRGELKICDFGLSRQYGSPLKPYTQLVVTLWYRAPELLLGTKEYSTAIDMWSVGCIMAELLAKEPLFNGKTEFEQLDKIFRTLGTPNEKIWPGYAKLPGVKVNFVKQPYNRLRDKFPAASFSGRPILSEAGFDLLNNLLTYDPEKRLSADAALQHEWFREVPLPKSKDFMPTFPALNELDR
Procedure, shortened: as §1
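Further: purified Escherichia coli-expressed rice kinase domain construct.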

SMILES	thermal shift delta Tm (LOC_OS01G57100-cb003) [°C]	thermal shift delta Tm (LOC_OS01G60330-cb001) [°C]	thermal shift delta Tm (LOC_OS01G60700-cb002) [°C]	thermal shift delta Tm (LOC_OS01G63280-cb003) [°C]	thermal shift delta Tm (LOC_OS01G67340-cb003) [°C]	thermal shift delta Tm (LOC_OS01G70970-cb002) [°C]	thermal shift delta Tm (LOC_OS02G07810-cb001) [°C]	thermal shift delta Tm (LOC_OS02G08530-cb003) [°C]	thermal shift delta Tm (LOC_OS02G14120-cb001) [°C]	thermal shift delta Tm (LOC_OS02G17970-cb001) [°C]	thermal shift delta Tm (LOC_OS02G45750-cb003) [°C]	thermal shift delta Tm (LOC_OS02G54510-cb004) [°C]	thermal shift delta Tm (LOC_OS03G04050-cb001) [°C]	thermal shift delta Tm (LOC_OS03G12390-cb001) [°C]	thermal shift delta Tm (LOC_OS03G27990-cb004) [°C]	thermal shift delta Tm (LOC_OS03G50450-cb001) [°C]	thermal shift delta Tm (LOC_OS03G50810-cb003) [°C]	thermal shift delta Tm (LOC_OS04G35114-cb001) [°C]	thermal shift delta Tm (LOC_OS04G38480-cb003) [°C]	thermal shift delta Tm (LOC_OS04G41100-cb001) [°C]
Cc1nc(Nc2n[nH]c3c2CN(C(=O)N[C@H](CN(C)C)c2ccccc2)C3(C)C)c2sccc2n1	0.61	-0.15	1.34	0.55	0.06	0.38	0.99	2.37	0.4	0.96	0.94	0.82	0.62	3.19	0.55	0.78	1.44	3.07	0.43	0.63
COc1ccc(-c2nc(N3CCOCC3)c3sc(CN(C)c4ncc(C(=O)NO)cn4)cc3n2)cn1	2.79	1.04	0.58	0.34	0.21	0.21	1.31	0.97	0.54	0.14	0.52	0.27	0.23	-0.11	0.18	-0.05	0.23	0.64	0.82	0.24
Cc1c(Cn2c(C)nc3c(C(=O)O)cc(N4CCOCC4)cc32)cccc1C(F)(F)F	1.01	0.83	0.4	-0.3	0.23	0.27	0.73	0.55	-0.38	0.26	0.34	0.11	0.14	-0.17	0.07	0.48	0.29	0.99	0.75	0.4
CN1CCN(c2ccc(OC(F)(F)F)c(Nc3ncc4c(n3)-c3c(c(C(N)=O)nn3CCO)CC4)c2)CC1	1.21	0.44	0.52	0.63	0.36	0.12	0.04	1.25	1.17	0.51	0.67	-0.01	0.33	1.65	-0.02	-0.04	0.54	1.58	-0.15	0.74
Cn1cc(-c2ccc3ncc(Cc4ccc5ncccc5c4)n3n2)cn1	0.9	1.91	0.96	0.15	0.76	0.25	1.07	1.43	2.22	0.32	0.5	0.06	0.32	-0.22	0.07	0.05	0.44	2.6	1.45	0.07
CC(C)c1c2cc(-c3ccnc(NC4CCC(NC5CCOCC5)CC4)n3)ccc2nn1C (stereo not given)	0.61	0.07	0.86	0.36	0.46	0.29	0.41	1.38	4.79	0.57	1.08	0.06	0.41	0.78	0.18	0.03	1.01	2.72	0.69	6.52
